Source: PubChem BioAssay AID602410 (Johns Hopkins Ion Channel Center, 2012)
In all, about 340,000 compounds went through this assay and about 2,800 (0.82%) were called active.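 The calls were made as follows: active = B-score under library mean minus 4 SD, starting fluorescence ratio at most library mean plus 5 SD; inactive = the rest.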 Shown is part of a subset that was picked to be rich in actives.

Biological target: Potassium channel subfamily K member 3 (Homo sapiens) (UniProt O14649)
Assay: blockers of TASK1 two-pore potassium channel – CHO cells, FluxOR thallium flux, B-score, primary screen (AID 602410);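 as to B-score: more negative B-score means stronger inhibition of thallium flux through KCNK3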
Conditions: CHO-KCNK3 thallium flux, FluxOR fluorescence, at 10 µM; stronger effect = lower value

Potassium channel subfamily K member 3 (Homo sapiens), sequence (O14649 whole entry, looked up): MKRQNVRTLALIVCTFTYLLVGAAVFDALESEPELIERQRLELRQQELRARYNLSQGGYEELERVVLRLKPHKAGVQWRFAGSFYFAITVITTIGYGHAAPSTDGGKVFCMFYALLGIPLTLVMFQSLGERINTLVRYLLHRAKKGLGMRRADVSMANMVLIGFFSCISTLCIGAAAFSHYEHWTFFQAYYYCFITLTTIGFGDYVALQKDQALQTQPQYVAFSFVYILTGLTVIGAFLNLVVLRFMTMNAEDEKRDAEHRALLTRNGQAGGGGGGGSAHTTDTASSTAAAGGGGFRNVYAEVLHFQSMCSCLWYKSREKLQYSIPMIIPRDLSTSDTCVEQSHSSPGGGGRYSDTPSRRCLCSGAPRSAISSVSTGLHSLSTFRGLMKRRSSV

Row | Compound | B-score
1 | O=C(NCCc1ccccc1)c1cccc(NC(=O)c2ccccc2)c1 | inactive
2 | CCCOc1ccc2c3c(c(=O)oc2c1OCCC)CCC3 | -11.4 (active)
3 | Cc1onc(-c2ccccc2)c1C(=O)N=C(N)c1ccc(Cl)cc1 | inactive
4 | O=C(O)c1ccc(NN=CC2=C(N3CCOCC3)/C(=C/c3ccccc3)CC2)cc1 | -9.13 (active)
5 | CCCCn1c(N)c(N(CCOC)C(=O)c2cccc(S(=O)(=O)N(C)c3ccccc3)c2)c(=O)[nH]c1=O | inactive
6 | N#C/C(=C\c1ccccc1)c1n[nH]c(Cn2cncn2)n1 | inactive
7 | Cc1cccc(N=C2NC(=O)CS2)c1C | inactive
8 | COc1ccc(CNc2ncnc3ccccc23)cc1 | inactive
9 | COc1cccc(COc2ccc(N(C)S(=O)(=O)c3ccccc3)cc2)c1 | -13.2 (active)
10 | S=C(NCCc1ccccc1)N1CCn2cccc2C1c1ccncc1 (configuration not stated) | inactive
11 | CC(=O)N1CCCc2cc(S(=O)(=O)CCC(=O)N3CCN(c4ccccc4)CC3)ccc21 | inactive
12 | Cc1cccc(-c2c(NC(=O)c3ccco3)oc3ccc(Cl)cc3c2=O)c1 | inactive
13 | COc1cc(NC(=O)c2ccccc2NS(=O)(=O)c2ccc(Cl)s2)cc(OC)c1 | -9.84 (active)
14 | CN1CCN(CCC(=O)N/N=C/C=C2\N(C)c3ccccc3C2(C)C)CC1 | inactive
15 | CCC1CCCCN1C(=S)Nc1ccc(C(C)=O)cc1 (configuration not stated) | inactive
16 | Cc1nc2ccccc2c(=O)n1NC(=O)c1ccc(Cl)c([N+](=O)[O-])c1 | inactive
17 | O=C(NNC1=C(C(=O)C(F)(F)F)CCC1)c1ccncc1 | inactive
18 | COCC(=O)Nc1cc(C(=O)OC)cc(C(=O)OC)c1 | inactive
19 | O=C(COC(=O)Cn1[nH]c(=O)c2ccccc2c1=O)Nc1ncc(Cl)cc1Cl | inactive
20 | Cc1cccc(C(=O)NC(=S)N2CCN(c3ccc([N+](=O)[O-])cc3)CC2)c1 | inactive
21 | CNS(=O)(=O)c1cccc(C(=O)NCC2CCCCC2)c1 | inactive
22 | C[n+]1ccccc1C1CCCC/C1=N\Nc1ccc([N+](=O)[O-])cc1[N+](=O)[O-] (configuration not stated) | inactive
23 | COc1ccc(CNC(=O)C2CCC(CNc3c(N4CCOCC4)c(=O)c3=O)CC2)cc1 (configuration not stated) | inactive

Row | Compound | B-score
24 | O=C(NNS(=O)(=O)c1ccccc1C(F)(F)F)c1cc2ncc(C(F)(F)F)cc2s1 | inactive
25 | O=S(=O)(NC1CCCCC1N1CCN(c2ccccc2F)CC1)c1ccccc1 (configuration not stated) | -9.12 (active)
26 | O=[N+]([O-])c1cc([N+](=O)[O-])c(Oc2cc(F)cc(F)c2F)cc1NN1CCCCC1 | inactive
27 | COc1cc(/C=N/N2CCN(c3ccccc3)CC2)ccc1OC(C)=O | inactive
28 | O=C(NC1Cc2ccccc2C1)c1cc(COc2cccc(C(F)(F)F)c2)on1 | inactive
29 | CCc1cc(C(N)=O)c(NC(=O)c2ccc(OC)cc2)s1 | inactive
30 | COc1ccc(N2CCN(S(=O)(=O)c3ccc4c(c3)NC(=O)C(C)C(=O)N4)CC2)cc1 (configuration not stated) | inactive
31 | Cc1cc2oc(=O)cc(CN(C)Cc3ccc(OC(F)F)cc3)c2cc1Cl | -10.4 (active)
32 | CC(=O)Nc1ccc(NC(=O)COC(=O)c2ccccc2C(=O)c2ccccc2)cc1 | inactive
33 | CCOc1ccc2oc(C(=O)N(CC)CC(=O)Nc3ccc(NC(C)=O)cc3)c(C)c2c1 | inactive
34 | Nc1nnc2c(C(F)(F)F)nc3ccccc3n12 | inactive
35 | NC(=O)C1CCN(C(=O)CC2C(=O)NCCN2Cc2cccc(Oc3ccccc3)c2)CC1 (configuration not stated) | inactive
36 | Cc1c(C(=O)NC2CCCCC2)oc2ccccc12 | inactive
37 | Clc1ccc(CSc2nnc(/C=C/c3ccccc3)o2)c(Cl)c1 | inactive
38 | O=S(=O)(c1cccs1)N1CCN(CCOc2ccccc2)CC1 | inactive
39 | Cc1nn(CC(=O)Nc2nc3ccccc3s2)c(C)c1[N+](=O)[O-] | -10.5 (active)
40 | CC(C(=O)NC1CCCC1)N(c1ccc(Oc2ccccc2)cc1)S(C)(=O)=O (configuration not stated) | inactive
41 | O=C(Nc1ccccc1N1CCCC1)c1ccc(F)c(S(=O)(=O)N2CCOCC2)c1 | inactive
42 | CS(=O)(=O)c1ccc(-c2nnn(CC(=O)Nc3ccc4c(c3)OCCO4)n2)cc1 | inactive
43 | CONc1nc2nonc2nc1NOC | inactive
44 | O=C(CCl)Nc1ccc(Sc2ccc(NC(=O)CCl)cc2)cc1 | inactive
45 | COc1cccc(COC(=O)C2CCN(S(=O)(=O)c3ccc(Cl)cc3)CC2)c1OC | inactive
46 | O=C(CSc1nnc2n1CCCN2)c1ccccc1 | inactive

Row | Compound | B-score
47 | COc1ccccc1N1CCN(C(=O)c2cn(-c3ccccc3)nc2-c2cccnc2)CC1 | inactive
48 | CCCn1nnc(NC(=O)COc2ccc(CC)cc2)n1 | inactive
49 | CCOc1ccc(C(CC(=O)O)NC(=O)C23CC4CC(CC(C4)C2)C3)cc1OC (configuration not stated) | inactive
50 | O=C(NCCN1CCOCC1)Nc1cccc(Cl)c1 | inactive
51 | CCC(C)(C)n1nnnc1C(c1cccs1)N1CCN(c2nc3ccccc3s2)CC1 (configuration not stated) | -9.57 (active)
52 | CCc1ccc(-n2c(=S)sc3c(=O)n(-c4ccccc4OC)c(=S)[nH]c32)cc1 | -11 (active)
53 | COc1ccc(Nc2ncnc3sc(-c4ccccc4)cc23)c(OC)c1 | -12 (active)
54 | CCn1c(CSc2nncn2-c2ccc(OC)cc2)nc2cc(S(=O)(=O)N(C)C)ccc21 | inactive
55 | CC(=O)NCCC(=O)Nc1cc(S(=O)(=O)N2CCCCC2)ccc1Oc1cccc(C)c1 | inactive
56 | CNc1ccc([N+](=O)[O-])cc1C(=O)O | inactive
57 | COc1ccccc1N1CCN(c2ncnc3sc(C)c(-c4ccccc4)c23)CC1 | -14.3 (active)
58 | Cc1ccccc1NC(=O)Nc1ccccc1N1CCCCC1 | inactive
59 | C/C(CC(C)C)=N\Oc1nc(C)cc(C)n1 | inactive
60 | CC(=O)N1c2ccc(S(=O)(=O)N3CCC(C(=O)N4CCN(c5ccccc5)CC4)CC3)cc2CC1C (configuration not stated) | inactive
61 | CCCC(C)c1nnc(NC(=O)C2CC(=O)N(c3ccc(OCC)cc3)C2)s1 (configuration not stated) | inactive
62 | O=C(Cn1cc(C(=O)c2cccs2)c2ccccc21)NCc1cccs1 | -13.4 (active)
63 | COc1ccccc1NC(=O)CCC(=O)N1CC(C)Oc2ccc(C)cc21 (configuration not stated) | inactive
64 | Cc1cc(C)c(C#N)c(SCc2ccc3c(c2)OCO3)n1 | -11.2 (active)
65 | CCc1ccc(C(CNc2nc(C(F)(F)F)nc3ccccc23)N(C)C)cc1 (configuration not stated) | inactive
66 | CN(C)S(=O)(=O)c1ccc(NC(=O)COC(=O)Cn2[nH]c(=O)c3ccccc3c2=O)cc1 | inactive
67 | CC(=O)Nc1ccc(S(=O)(=O)NCCC(=O)N2CCN(c3ccccc3Cl)CC2)cc1 | inactive
